Reference: PubChem BioAssay (NCATS)
“And” between values parts separate entries of the source, which are not always exact repeats. Identical values can stand only once. Inconclusive results are not listed. The source made the active and inactive calls. Unless noted, calls come from the whole dose curve; as a rule, active = well fitted curve in the direction sought with a large enough effect; inconclusive = small, poorly fitted or top-dose-only effect, or another doubt; inactive = no such curve, though single readings can be large; an effect the other way counts as inactive or inconclusive.

Key:
[1] = qHTS assay for small molecule disruptors of the mitochondrial membrane potential - 1 hr assay (AID 651754; calls by dose curve; note: % is set by controls: 0 for no effect and ±100 for the full control effect; nearly all actives have a fitted effect of over 35% in size); conditions: series mostly up to 92.2 µM
Outline: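 Loss of mitochondrial potential shifts the cationic dye from red mitochondrial aggregates to green cytoplasmic monomers. Cells (HepG2) are treated with compound for 1 hr before a 30 min dye incubation at 37C.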

[2] = target: Tumor necrosis factor (Homo sapiens) (UniProt P01375); experiment: qHTS assay to identify small molecules that stimulate Tumor Necrosis Factor-alpha (TNF-alpha) secretion (AID 651757; active = well fitted curve in the direction sought with a large enough effect in the signal ratio; the % refers to the signal ratio; note: 0% is about no effect); conditions: Human cells, HTRF 665/615 ratio; series mostly up to 92.2 µM
Tumor necrosis factor (Homo sapiens), sequence (P01375 whole entry, looked up): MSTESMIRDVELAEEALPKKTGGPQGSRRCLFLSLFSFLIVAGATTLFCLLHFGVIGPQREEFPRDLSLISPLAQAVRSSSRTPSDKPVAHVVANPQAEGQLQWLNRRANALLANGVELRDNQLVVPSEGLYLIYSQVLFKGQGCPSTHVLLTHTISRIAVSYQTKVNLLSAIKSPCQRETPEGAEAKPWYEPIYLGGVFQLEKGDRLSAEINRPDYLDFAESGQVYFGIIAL
Outline: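 Human monocytic THP-1 cells are plated, treated with compound and held at 37 C for 17 hrs. Labeled anti-TNF-alpha antibody mixture is then added; after 3 hr at room temperature, TR-FRET signal reports secreted TNF-alpha.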

[3] = qHTS assay for environmental chemicals that activate the Aryl hydrocarbon Receptor (AhR) signaling pathway (AID 651777); conditions: 1A2-DRE human hepatoma cells, luciferase, 24 h; activation: hits give high values; note: % of control where 0% means no effect; nearly all actives have a fitted effect of over 15% in size
Outline: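 1A2-DRE human hepatoma reporter line; 1,200 cells/well; cmpd or DMSO 24 h, 37 C/5% CO2; One-Glo 30 min RT; luciferase lum.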

[4] = target: Nuclear receptor ROR-gamma (Homo sapiens) (UniProt P51449); experiment: qHTS assay for small molecule antagonists of the retinoid-related orphan receptor gamma (ROR-gamma) signaling pathway (AID 651802); conditions: ROR-gamma antagonist cell reporter assay; series mostly up to 92.2 µM;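 note: CHO cells with doxycycline-induced ROR-gamma expression; % is set by controls: 0 for no effect and ±100 for the full control effect; nearly all actives have a fitted effect of over 60% in size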
Nuclear receptor ROR-gamma (Homo sapiens), sequence (P51449 whole entry, looked up): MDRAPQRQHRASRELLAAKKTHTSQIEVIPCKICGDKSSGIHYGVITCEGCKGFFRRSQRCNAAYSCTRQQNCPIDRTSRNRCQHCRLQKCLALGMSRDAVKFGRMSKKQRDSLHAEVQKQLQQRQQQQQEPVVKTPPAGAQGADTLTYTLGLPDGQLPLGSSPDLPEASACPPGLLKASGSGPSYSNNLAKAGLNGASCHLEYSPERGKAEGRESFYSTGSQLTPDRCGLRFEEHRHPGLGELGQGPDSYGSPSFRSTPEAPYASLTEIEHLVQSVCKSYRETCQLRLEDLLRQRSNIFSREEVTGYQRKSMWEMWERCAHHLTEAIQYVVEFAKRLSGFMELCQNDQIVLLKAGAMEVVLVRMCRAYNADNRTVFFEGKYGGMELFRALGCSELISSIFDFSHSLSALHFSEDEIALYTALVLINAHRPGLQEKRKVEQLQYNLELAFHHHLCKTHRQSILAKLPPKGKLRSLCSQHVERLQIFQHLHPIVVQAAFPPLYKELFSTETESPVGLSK
Outline: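 Steps: cells dispensed; compound or DMSO transferred by pin tool; doxycycline added to induce the ROR response element-driven luciferase; plates held 16hr at 37C; ONE-Glo added and luminescence measured.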

[5] = qHTS assay for small molecule agonists of the antioxidant response element (ARE) signaling pathway measured by Nrf2-dependant transcriptional activity (AID 720636; active = well fitted curve in the direction sought with a large enough effect in the repeat runs; an effect the other way counts as inactive or inconclusive;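 note: HepG2 cells with an ARE-driven luciferase reporter; % of control where 0% means no effect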); conditions: ARE-luc HepG2, Nrf2 luciferase reporter, 16 h; series mostly up to 92.4 µM
Outline: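 Cells: ARE-luc HepG2 with Nrf2-responsive luciferase. Medium contained 1% dialyzed FBS. Compound exposure lasted 16 hr at 37 C and 5% CO2, followed by ONE-Glo luciferase detection.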

[6] = qHTS assay for small molecule antagonists of the retinoid-related orphan receptor gamma (ROR-gamma) signaling pathway - cell viability counter screen (AID 720652; active = well fitted curve in the direction sought with a large enough effect in the repeat runs; an effect the other way counts as inactive or inconclusive;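 note: CHO reporter cells with doxycycline-induced ROR-gamma expression; compound exposure lasted 16 hr before ATP read; % is set by controls: 0 for no effect and ±100 for the full control effect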); conditions: RORgamma reporter cell line viability counter screen; series mostly up to 92.2 µM
Outline: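 Steps: seed CHO cells bearing TET-inducible ROR and ROR response element-luciferase; rest 5 hr at 37 C; add compound, then doxycycline; incubate 16 hr; add CellTiter-Glo and read luminescence as ATP-based viability.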

[7] = qHTS assay for small molecule agonists of the antioxidant response element (ARE) signaling pathway measured by Nrf2-dependant transcriptional activity - cell viability counter screen (AID 720653; active = well fitted curve in the direction sought with a large enough effect in the repeat runs; an effect the other way counts as inactive or inconclusive; note: % is set by controls: 0 for no effect and ±100 for the full control effect); conditions: ARE-bla HepG2 viability, CellTiter-Glo ATP luminescence, 16 h; hits give low values
Outline: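 ARE-bla HepG2 cells (2,000/well) rested 5 hrs at 37C/5% CO2, then exposed to compounds in DMSO for 16 hrs. Viability was read in the same wells as intracellular ATP by luminescence, 30 min at room temperature after reagent addition.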

[8] = qHTS assay for cell viability of HEK293 cells (AID 743288); conditions: ATP luminescence (CellTiter-Glo), 18 h, hits give low values; note: % is set by controls: 0 for no effect and ±100 for the full control effect; nearly all actives have a fitted effect of over 50% in size
Outline: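 Steps: plate 2,000 parental HEK293 cells per well; incubate ≥5 h, 37 C; add compounds in DMSO; incubate 18 h, 37 C; add CellTiter-Glo; wait 30 min at room temperature; read luminescence.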

[9] = qHTS assay for cell viability of the p53RE-bla HCT-116 cell line (AID 743292); conditions: p53RE-bla HCT-116 viability, ATP luminescence, 16 h; series mostly up to 95 µM; note: % is set by controls: 0 for no effect and ±100 for the full control effect; nearly all actives have a fitted effect of over 55% in size
Outline: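 HCT-116 p53RE-bla cells seeded 4,000/well; 5 h at 37 C; compound (DMSO) added; 16 h at 37 C; CellTiter-Glo added, 30 min RT; luminescence read.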

[10] = target: Nuclear receptor subfamily 1 group I member 2 (Rattus norvegicus) (UniProt Q9R1A7); experiment: qHTS assay for small molecule activators of the rat pregnane X receptor (rPXR) signaling pathway (AID 651751; call rule not given here; note: 0% is about no effect); conditions: rPXR reporter cells, luciferase (One-Glo), 24 h
Nuclear receptor subfamily 1 group I member 2 (Rattus norvegicus), sequence (Q9R1A7 whole entry, looked up): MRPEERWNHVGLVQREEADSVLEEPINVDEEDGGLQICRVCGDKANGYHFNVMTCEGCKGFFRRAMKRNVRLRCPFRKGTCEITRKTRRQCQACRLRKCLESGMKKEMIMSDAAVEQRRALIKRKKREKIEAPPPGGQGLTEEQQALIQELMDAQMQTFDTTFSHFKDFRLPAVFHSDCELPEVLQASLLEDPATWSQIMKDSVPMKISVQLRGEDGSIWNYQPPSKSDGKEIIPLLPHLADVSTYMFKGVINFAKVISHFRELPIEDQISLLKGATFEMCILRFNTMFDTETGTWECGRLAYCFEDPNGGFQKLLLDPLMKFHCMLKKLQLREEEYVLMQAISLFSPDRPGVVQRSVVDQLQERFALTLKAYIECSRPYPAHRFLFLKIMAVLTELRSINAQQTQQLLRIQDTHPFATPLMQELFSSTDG

[11] = qHTS assay for small molecule activators of the human pregnane X receptor (PXR) signaling pathway (AID 720659; call rule not given here; note: 0% is about no effect); conditions: DPX-2 HepG2 CYP3A4-luciferase, 24 h; series mostly up to 92.3 µM
[12] = qHTS assay for small molecule disruptors of the mitochondrial membrane potential - 5 hr assay (AID 651755; calls by dose curve; note: % is set by controls: 0 for no effect and ±100 for the full control effect; nearly all actives have a fitted effect of over 40% in size); conditions: JC-1-type ratio dye; series mostly up to 92.2 µM
Outline: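 Seed HepG2 overnight, add compound, incubate 5 hr at 37C and 5% CO2, stain 30 min with Mito-MPS, then measure monomer (490/535 nm) and aggregate (540/590 nm) fluorescence.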

[13] = qHTS assay to identify small molecules that stimulate interleukin-8 (IL-8) secretion (AID 651758; active = well fitted activation curve with a large enough effect in the signal ratio; the % refers to the signal ratio; note: 0% is about no effect); conditions: HTRF ratio (665/615); series mostly up to 92.2 µM
Outline: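 Quantitative HTS in THP-1 monocytic cells at 2000 cells per well, with 16 hrs compound incubation at 37 C. IL-8 in the medium was then quantified by HTRF immunoassay, read after 1-3 hrs at room temperature.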

[14] = target: Peroxisome proliferator-activated receptor alpha (Homo sapiens) (UniProt Q07869); experiment: qHTS assay for small molecule agonists of the peroxisome proliferator-activated receptor alpha (PPARalpha) signaling pathway (AID 651778); conditions: PathHunter PPARalpha complementation, chemiluminescence, 6 h; hits give high values; note: % of control where 0% means no effect
Peroxisome proliferator-activated receptor alpha (Homo sapiens), sequence (Q07869 whole entry, looked up): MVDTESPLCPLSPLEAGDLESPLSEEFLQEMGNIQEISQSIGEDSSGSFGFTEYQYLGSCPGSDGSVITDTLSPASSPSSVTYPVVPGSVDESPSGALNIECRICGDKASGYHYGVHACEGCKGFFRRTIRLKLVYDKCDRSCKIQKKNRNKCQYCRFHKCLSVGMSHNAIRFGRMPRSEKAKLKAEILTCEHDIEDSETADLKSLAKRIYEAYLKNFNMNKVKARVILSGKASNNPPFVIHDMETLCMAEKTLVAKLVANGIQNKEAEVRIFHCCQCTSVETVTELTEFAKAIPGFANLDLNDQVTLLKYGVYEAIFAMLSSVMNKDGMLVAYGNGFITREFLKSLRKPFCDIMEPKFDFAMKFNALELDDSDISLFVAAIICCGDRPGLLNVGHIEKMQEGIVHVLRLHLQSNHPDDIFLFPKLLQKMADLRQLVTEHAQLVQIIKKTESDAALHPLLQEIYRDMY
Outline: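 Cells plated at 2,000/well and held overnight at 37 C, 5% CO2, then compound added by pin tool for 6 hr; after PathHunter detection reagent and 60 min at room temperature, chemiluminescence from enzyme complementation was read.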

c1ccc(Nc2ccccc2)cc1
inactive: Potency [1] | Potency [2] | activation [3] 0.217% and 3.92% | Potency [4] | outcome [5] | Potency [6] | max response [7] -1.43% and -3.7% | max response [8] -6.24% and -7.97% | Potency [9] | max response [10] 1.12% and -1.15% | outcome [11]

BrC/C=C/CBr
inactive: Potency [12] | Potency [2] | Potency [13] | activation [3] 0.145% | max response [14] 3.19% | Potency [4] | outcome [5] | Potency [6] | max response [7] -9.49% | max response [8] -11% | Potency [9] | max response [10] -0.603%

O=[N+]([O-])c1cccc(C(F)(F)F)c1
inactive: Potency [1] | Potency [2] | activation [3] 0.319% | max response [14] 2.74% | Potency [4] | outcome [5] | Potency [6] | max response [7] 14.6% | max response [8] 0.368% | Potency [9] | max response [10] -1.97% | outcome [11]

CC(C)=CCC/C(C)=C/C=O
inactive: Potency [12] | Potency [2] | Potency [13] | activation [3] 1.06% and -1.3% | max response [14] -4.87% and -0.301% | Potency [4] | outcome [5] | Potency [6] | max response [7] -2.99% and -11.3% | max response [8] -7.6% and -9.91% | Potency [9] | max response [10] -5.36% and -0.0145% | outcome [11]

CCCCC(CC)COCC1CO1 (stereo unspecified)
inactive: Potency [1] | Potency [2] | activation [3] -1.2% | max response [14] -0.684% | Potency [4] | outcome [5] | Potency [6] | max response [7] -19% | max response [8] 0.479% | Potency [9] | max response [10] 9.04% | outcome [11]

CCCCCCO
inactive: Potency [12] | Potency [2] | Potency [13] | activation [3] -0.44% | max response [14] 6.04% | Potency [4] | outcome [5] | Potency [6] | max response [7] 4.6% | max response [8] 3.47% | Potency [9] | max response [10] 2.06% | outcome [11]

COC(=O)CS
inactive: Potency [1] | Potency [2] | activation [3] -0.254% | max response [14] -1.38% | Potency [4] | outcome [5] | Potency [6] | max response [7] -0.555% | max response [8] 3.47% | Potency [9] | max response [10] -1.83% | outcome [11]

Cc1cccc(C(=O)O)c1
inactive: Potency [1] | Potency [2] | activation [3] 0.807% | max response [14] -3.59% | Potency [4] | outcome [5] | Potency [6] | max response [7] -0.706% | max response [8] 2.24% | Potency [9] | max response [10] -5.92% | outcome [11]

CC/C=C/C#N
inactive: Potency [1] | Potency [2] | activation [3] -1.16% | max response [14] 9.19% | outcome [5] | Potency [6] | max response [7] 1.63% | max response [8] 5.67% | Potency [9] | max response [10] 1.47% | outcome [11]

O=CNc1ccccc1
inactive: Potency [1] | Potency [2] | activation [3] -0.556% | max response [14] -2.49% | Potency [4] | outcome [5] | Potency [6] | max response [7] -3.88% | max response [8] -2.01% | Potency [9] | max response [10] 1.37% | outcome [11]

CCN(Cc1ccccc1)c1ccccc1
inactive: Potency [12] | Potency [2] | Potency [13] | activation [3] 0.346% | max response [14] 3.08% | Potency [4] | outcome [5] | Potency [6] | max response [7] -1.24% | max response [8] -4.87% | Potency [9] | max response [10] -3.13% | outcome [11]

C=C(C)OC(C)=O
inactive: Potency [1] | Potency [2] | activation [3] -1.07% | max response [14] -3.39% | Potency [4] | outcome [5] | Potency [6] | max response [7] 7.41% | max response [8] -0.625% | Potency [9] | max response [10] -1.49% | outcome [11]

CCC(C)(C)C
inactive: Potency [1] | Potency [2] | activation [3] -1.03% | max response [14] -1.79% | Potency [4] | outcome [5] | max response [7] -1.09% | max response [8] -11.7% | Potency [9] | max response [10] -3.38% | outcome [11]
